According to PubChem BioAssay (NCATS):
Several values for one entry are separate records, joined by “and”; a condition that tells them apart may be missing. Equal entries are not always repeated. Inconclusive results are not listed. Unmarked numbers belong to inactive results. Activity calls are given as the source filed them. The call rests on the fitted dose curve; in most records, active means well fitted curve in the direction sought with a large enough effect; inconclusive means small, poorly fitted or top-dose-only effect, or another doubt; inactive means no such curve, though single readings can be large; an effect the other way counts as inactive or inconclusive.

What was measured:
[1] = biological target: Cellular tumor antigen p53 (Homo sapiens) (UniProt P04637); test: Primary qHTS for small molecule compounds that upregulate eGFP-tagged delta133p53alpha (in N-terminal) cells. (AID 2060322); conditions: NCI-H358 eGFP-delta133p53alpha fluorescence, 24 h; activation: active compounds read high; further: nearly all actives have a fitted effect of over 75% in size; further: potency means the concentration at half of the fitted maximal effect;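 on activation: 0% = DMSO vehicle and 100% = reference activator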
Chain of Cellular tumor antigen p53 (Homo sapiens) (P04637 whole entry, looked up): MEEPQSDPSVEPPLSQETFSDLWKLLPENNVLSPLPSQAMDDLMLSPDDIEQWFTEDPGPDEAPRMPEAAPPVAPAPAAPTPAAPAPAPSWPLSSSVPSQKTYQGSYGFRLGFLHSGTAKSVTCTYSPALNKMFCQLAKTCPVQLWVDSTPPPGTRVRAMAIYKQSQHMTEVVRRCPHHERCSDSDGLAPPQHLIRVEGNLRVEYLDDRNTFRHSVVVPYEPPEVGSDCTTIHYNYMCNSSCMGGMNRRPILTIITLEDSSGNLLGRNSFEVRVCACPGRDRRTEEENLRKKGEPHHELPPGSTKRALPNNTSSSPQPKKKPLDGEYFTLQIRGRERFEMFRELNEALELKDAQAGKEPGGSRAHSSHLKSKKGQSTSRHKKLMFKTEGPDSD
Method in brief: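 NCI-H358 cells pre-induced 24 h with 10 ng/ml doxycycline to express N-terminal eGFP-delta133p53alpha, then dosed 24 h at 37C without doxycycline; fixed, Hoechst-stained, GFP intensity by laser scanning cytometry, normalized to DMSO (0%) and 57.5 uM 5-azacytidine (100%).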

[2] = biological target: Aldehyde dehydrogenase, mitochondrial (Homo sapiens) (UniProt P05091); test: qHTS for Inhibitors of the Aldehyde Dehydrogenase Family (ALDH2) Primary screen (AID 2061308); conditions: ALDH2 enzyme inhibition qHTS, 1536-well; series mostly up to 56 µM;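 further: plate controls were vehicle for no effect and reference inhibitor for full effect; nearly all actives have a fitted effect of over 55% in size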
[3] = biological target: Retinaldehyde dehydrogenase 3 (Homo sapiens) (UniProt P47895); test: qHTS for Inhibitors of the Aldehyde Dehydrogenase Family (ALDH1A3) Primary screen (AID 2061315); conditions: ALDH inhibition qHTS; series mostly up to 56 µM;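 further: plate controls were DMSO vehicle for no effect and reference inhibitor for full effect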
[4] = BET inhibitor-based combinations targeting novel dependencies in MECOM-rearranged (r) AML: OCI-AML3 cell line (AID 2202232); conditions: CellTiter-Glo luminescence, 48 h; Potency: OCI-AML3 viability; series mostly up to 46 µM; further: nearly all actives have a fitted effect of over 35% in size; further: potency means the concentration at half of the fitted maximal effect
Method in brief: (§1)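 Viability of cells (500 per well) is scored by luminescent CellTiter-Glo at 48 hr post-dosing. Eleven-point titrations are normalized to DMSO and empty controls and reduced to AUC values.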

[5] = BET inhibitor-based combinations targeting novel dependencies in MECOM-rearranged (r) AML: MV-4-11 cell line (AID 2202233); conditions: MV-4-11 AML viability, CellTiter-Glo luminescence, 48 h; series mostly up to 46 µM; further: nearly all actives have a fitted effect of over 45% in size; further: potency means the concentration at half of the fitted maximal effect
Method in brief: (§2)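 Using pin-tool transfer, drugs were added in 11 doses to cells (500/well), incubated 48 hr, and assessed with CellTiter-Glo. Z-AUC is a mean-centring transformation applied separately to each screened line.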

[6] = BET inhibitor-based combinations targeting novel dependencies in MECOM-rearranged (r) AML: HNT-34 cell line (AID 2202234); conditions: HNT-34 AML viability, CellTiter-Glo luminescence, 48 h; series mostly up to 46 µM; further: nearly all actives have a fitted effect of over 35% in size; further: potency means the concentration at half of the fitted maximal effect
Method in brief: as §2

[7] = BET inhibitor-based combinations targeting novel dependencies in MECOM-rearranged (r) AML: AML-191 cell line (AID 2202236; further: nearly all actives have a fitted effect of over 35% in size; further: potency means the concentration at half of the fitted maximal effect); conditions: AML-191 viability, CellTiter-Glo luminescence, 48 h; series mostly up to 46 µM
Method in brief: as §1

[8] = BET inhibitor-based combinations targeting novel dependencies in MECOM-rearranged (r) AML: AML-194 cell line (AID 2202237; further: nearly all actives have a fitted effect of over 40% in size; further: potency means the concentration at half of the fitted maximal effect); conditions: AML-194 (MECOM-r AML) viability, CellTiter-Glo, 48 h; series mostly up to 46 µM
Method in brief: as §1

[9] = BET inhibitor-based combinations targeting novel dependencies in MECOM-rearranged (r) AML: UCSD-AML1 cell line (AID 2202235); conditions: UCSD-AML1 AML cells viability, CellTiter-Glo, 48 h; series mostly up to 46 µM; further: nearly all actives have a fitted effect of over 40% in size; further: potency means the concentration at half of the fitted maximal effect
Method in brief: as §2

Row | SMILES | activation [1] | activity change, negative = inhibition [2] | activity change, negative = inhibition [3] | Potency [4] | Potency [5] | Potency [6] | Potency [7] | Potency [2] | Potency [3] | Potency [8] | Potency [9] | Potency [1]
1 | CC(=O)c1c(C)c2cnc(Nc3ccc(N4CCNCC4)cn3)nc2n(C2CCCC2)c1=O | 46.5% and -19.6% | 10.9% [at 5.59 µM] | -7.36% [at 5.59 µM] | 20.9 µM (active) | 6.61 µM (active) | 16.6 µM (active) | 16.6 µM (active) |  |  |  |  | 
2 | NC(=O)c1c(OCc2c(F)cc(Br)cc2F)nsc1NC(=O)NCCCCN1CCCC1 | 9.77% |  |  | 20.9 µM (active) | 20.9 µM (active) | 23.5 µM (active) | 26.3 µM (active) | inactive | inactive | 26.3 µM (active) |  | 
3 | Nc1nc(OCc2cc(Br)cs2)c2[nH]cnc2n1 | -5% |  |  | 9.34 µM (active) |  |  |  | inactive | inactive |  | inactive | 
4 | COc1cc2c(NC3CCN(C(C)C)CC3)nc(C3CCCCC3)nc2cc1OCCCN1CCCC1 | 27.1% and 25.7% |  |  | 18.6 µM (active) |  | 11.8 µM (active) | 20.9 µM (active) | inactive | inactive | 14.8 µM (active) | 11.8 µM (active) | 
5 | Cc1nc(N)ncc1-c1nc(N2CCOCC2)c2sc(C(C)(C)O)cc2n1 | 9.3% |  |  | 0.105 µM (active) | 4.17 µM (active) |  |  | inactive | inactive |  | 1.32 µM (active) | 
6 | CCCCCN(CCC12CC3CC(CC(C3)C1)C2)C(=O)NCCCc1ccncc1 |  |  |  | 18.6 µM (active) | 13.2 µM (active) | 16.6 µM (active) | 20.9 µM (active) | inactive | inactive | 18.6 µM (active) |  | 23.9 µM (active)
7 | CNC(=O)c1cc(Oc2ccc(NC(=O)Nc3ccc(Cl)c(C(F)(F)F)c3)c(F)c2)ccn1 | 8.41% |  |  | 2.63 µM (active) | 0.59 µM (active) | 10.5 µM (active) | 9.34 µM (active) | inactive | inactive |  |  | 
8 | CC1(C)CN(C(=O)c2ccc(-c3cccc4nc(NC(=O)C5CC5)nn34)cc2)C1 | 5% |  |  | inactive |  | 18.6 µM (active) |  | inactive | inactive | inactive |  | 
9 | O=C(NC[C@H](O)CN1CCc2ccccc2C1)c1ccnc(NC2CCC2)c1 | 4.33% |  |  | 0.0042 µM (active) |  | inactive |  | inactive | inactive |  | inactive | 
10 | O=C(O)c1ccc(O)c2ncc(N3CCOCC3)cc12 | 22.8% |  |  | inactive |  |  |  | inactive | inactive | inactive | inactive | 
11 | CC(C)(C)c1cc(NC(=O)Nc2ccc(-c3cn4c(n3)sc3cc(OCCN5CCOCC5)ccc34)cc2)no1 | 10.5% and 25% |  |  | 4.68 µM (active) | 0.003 µM (active) |  | 4.68 µM (active) | inactive | inactive | 14.8 µM (active) | inactive | 
12 | COc1ccc(-c2c(-c3ccc(O)cc3O)n[nH]c2C)cc1 | -3.77% |  |  | inactive | inactive |  | inactive | inactive | inactive | inactive | inactive | 
13 | CN1CCN(C(=O)c2ccc3cc(CCNc4ncnc5ccc(C#N)cc45)ccc3c2)CC1 | -12.3% |  |  |  | 7.42 µM (active) |  |  | inactive | inactive |  |  | 
14 | Cc1cccc(Nc2nc(-c3ccncc3)cs2)c1 | 11.1% and -1.43% |  |  | inactive |  |  |  | inactive | inactive |  | inactive | 
15 | CNC(=O)c1ccc(C)c(-n2c(C)cc(OCc3ccc(F)cc3F)c(Br)c2=O)c1 | 30.3% and -12.5% |  |  | inactive |  |  |  | inactive | inactive |  | inactive | 
16 | Nc1ncnc2c1ncn2[C@@H]1O[C@H](CO)C[C@H]1O |  |  |  | inactive | inactive |  | inactive | inactive | inactive | inactive |  | 12 µM (active)
17 | COc1nccc(-c2c(-c3ccc(F)cc3)ncn2C2CCC(O)CC2)n1 (stereo unspecified) | 22% and -24.1% |  |  | 18.6 µM (active) |  |  | 18.6 µM (active) | inactive | inactive | inactive |  | 
18 | Cc1ccc(NC(=O)c2ccc(CN3CCNCC3)cc2)cc1Nc1nccc(-c2cccnc2)n1 | -16.1% |  |  |  | 18.6 µM (active) | 2.63 µM (active) |  | inactive | inactive |  |  | 
19 | COc1nccc(-c2c(-c3ccc(F)cc3)ncn2C2CCNCC2)n1 | 2.68% |  |  | inactive | 20.9 µM (active) |  | 20.9 µM (active) | inactive | inactive |  | 16.6 µM (active) | 
20 | CNC(=O)c1cccc2cc(Oc3ccnc4cc(OCC5(N)CC5)c(OC)cc34)ccc12 | 12.5% |  |  | 23.5 µM (active) |  | 16.6 µM (active) | 20.9 µM (active) | inactive | inactive | 23.5 µM (active) | 18.6 µM (active) | 
21 | Cc1ccc(-c2ccc3c(ccc4sc5c(c43)NC[C@@H](C)NC5=O)n2)cn1 | 8.04% |  |  | 18.6 µM (active) | 20.9 µM (active) | 26.3 µM (active) | 26.3 µM (active) | inactive | inactive | 26.3 µM (active) |  | 
22 | Nc1ccc(-c2ccc3ncc4ccc(=O)n(-c5cccc(C(F)(F)F)c5)c4c3c2)cn1 | 6.6% |  |  | 0.166 µM (active) |  | 0.059 µM (active) | 0.0525 µM (active) | inactive | inactive | 0.0417 µM (active) | 0.0263 µM (active) | 
23 | CN(NC(=O)CC(=O)NN(C)C(=S)c1ccccc1)C(=S)c1ccccc1 |  |  |  | 0.0525 µM (active) |  | 0.0148 µM (active) | 0.0372 µM (active) | inactive | inactive | 0.0417 µM (active) | 0.059 µM (active) | 0.861 µM (active)
24 | COc1cc(F)c(F)c(Nc2ccc(I)cc2F)c1NS(=O)(=O)C1(C[C@H](O)CO)CC1 | 4.11% |  |  | 0.166 µM (active) |  | 1.32 µM (active) |  | inactive | inactive |  | 0.662 µM (active) | 
25 | CC(=O)O[C@]1(C(C)=O)CC[C@H]2[C@@H]3C[C@H](C)C4=CC(=O)CC[C@]4(C)[C@H]3CC[C@@]21C | -7.53% and -21% |  |  | 14.8 µM (active) | 18.6 µM (active) | 8.33 µM (active) | 9.34 µM (active) | inactive | inactive | 9.34 µM (active) |  | 
26 | Cc1cc(Nc2cc(N3CCN(C)CC3)nc(Sc3ccc(NC(=O)C4CC4)cc3)n2)n[nH]1 | 60.2% |  |  | 0.662 µM (active) | 0.132 µM (active) | 0.235 µM (active) | 0.662 µM (active) | inactive | inactive | 0.934 µM (active) |  | 
